# A selection: hits, their analogues and other compounds. The true share with any hit is near 2.3%.
# Gli-Sufu antag = Gli-Sufu pathway antagonists, primary screen, luciferase luminescence, Sufu-KO-LIGHT cells, uHTS; Sufu-KO-LIGHT fibroblasts, Gli luciferase reporter luminescence; inhibition, % at 5 µM; hit rate 0.74% among 340,000;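 active means inhibition above about 55%, limit read from the data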;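 further: 0% = DMSO-treated cells and 100% = wells with medium but no cells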
# H9c2 TAG inh = inhibitors of triacylglycerol accumulation, primary screen, cell-based, uHTS, fluorescence, H9c2 | H9c2 cells, Nile Red lipid (TAG) fluorescence; cells loaded with 200 µM oleic acid | inhibition, % at 12.5 µM | hit rate 0.66% among 230,000 | AID 651582, 2012;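 active means pattern-corrected inhibition of lipid staining of at least 50% with the nuclear-stain viability signal not falling by more than 50%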;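 further: 0% = DMSO wells and 100% = triacsin C control wells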
# 697 NFkB inh = inhibitors of PMA/ionomycin-induced NF-kB reporter, 697 cells, primary screen, B-cell NF-kB inhibitor project, cell-based, luminescence, uHTS. 697 B-cell NF-kB luciferase reporter, 16 h. inhibition, % at 4 µM. hit rate 0.33% among 330,000; in the data active means inhibition above about 35%
# Jurkat NFkB inh = inhibitors of induced NF-kB luciferase reporter, primary screen, TCR NF-kB activation inhibitor project, cell-based, luminescence, uHTS; Jurkat, PMA/ionomycin-induced NF-kB luciferase reporter; inhibition, % at 4 µM; hit rate 0.53% among 330,000; in the data active means inhibition above about 50%
# Shn3 3UTR inh = reduction of Shn3 3'UTR firefly luciferase signal, primary screen, Schnurri-3 inhibitor project, cell-based, Clone20 osteoblasts, set 2 | inhibition, % at 12.5 µM | Clone20 osteoblast Shn3 3'UTR firefly luciferase, 24 h | AID 588674, 2011 | hit rate 0.52% among 360,000;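 active means mean inhibition of at least 75% with every replicate also reaching 75%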;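 further: 0% = median of neutral control wells and 100% = pilot-screen positive control compound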
# aSyn UTR inh = MLPCN primary screen, SNCA 5' untranslated region | alpha-synuclein 5'UTR reporter, inhibitor activity | inhibition, % (tested at 7.5 µM) | hit rate 0.82% among 300,000 | AID 1813, 2009; in the data active means inhibition above about 60%;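 further: H4 neuroglioblastoma cells stably carrying SNCA 5'UTR luciferase fusion; 0% = DMSO wells and 100% = positive control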
# Gli antag conf = Gli-SUFU pathway antagonists, confirmation, single concentration, luciferase luminescence, Sufu-KO-LIGHT cells | inhibition, % at 5 µM | AID 602428, 2012 | hit rate 40% among 2,500 | Gli luciferase reporter | shares compounds with Gli-Sufu antag;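 active means mean inhibition at 5 µM reaching about 45%, limit read from the data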;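 further: plate controls were DMSO-treated cells for no effect and wells lacking cells for full effect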
# SufuKO cytotox = cytotoxicity in Sufu-KO-LIGHT cells, confirmation, cytotoxicity control for Gli-SUFU antagonist project, cell-based, ATP luminescence, single concentration; cytotoxicity, % at 5 µM; hit rate 32% among 2,500; shares compounds with Gli-Sufu antag;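 active means mean cytotoxicity at 5 µM above about 25%, limit read from the data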;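 further: cells exposed to compound overnight for roughly 16 to 18 hours; plate controls were DMSO wells with cells for no effect and medium without cells for full effect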
# Wnt3a cs = Wnt3a reporter signal inhibition, confirmation, counter-screen for Gli-SUFU antagonist project, Wnt-LIGHT cells, luminescence, single concentration; shares compounds with Gli-Sufu antag; Wnt3a-driven luciferase reporter; inhibition, % at 6.25 µM; hit rate 20% among 2,500; AID 651995, 2013;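 active means mean inhibition above about 25%, limit read from the data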
# * marks the source's active call; other numbers are inactive results; nt = no result given; ! = not active in a repeat.
SMILES,Gli-Sufu antag,H9c2 TAG inh,697 NFkB inh,Jurkat NFkB inh,Shn3 3UTR inh,aSyn UTR inh,Gli antag conf,SufuKO cytotox,Wnt3a cs
Cc1ccc2sc(NC(=O)CSc3nc(C)cc(C)c3C#N)nc2c1,-93,nt,-67,-128,-44,-3,nt,nt,nt
COc1ccccc1C(C#N)N1N=C(C)CC1(C)C (stereo not drawn),25,-1,6,0,-10,5,nt,nt,nt
CCCCC(O)(CCN1CCOCC1)c1ccc(Cl)cc1 (stereo not drawn),2,nt,9,-4,10,4,nt,nt,nt
COc1ccc(CNC(=O)c2ccc(CNc3c(NC4CCCCC4)c(=O)c3=O)cc2)cc1,0,9,-1,-9,-12,10,nt,nt,nt
c1ccc(-c2ccc3ccccc3n2)cc1,-73,nt,-83,-92,-77,-191,nt,nt,nt
Cc1ccc(Nc2nnc(SCC(=O)Nc3ccc(S(=O)(=O)N4CCOCC4)cc3)s2)cc1,10,nt,7,-4,-30,-30,nt,nt,nt
Cc1ccc(NC(=O)c2cc(F)c(F)cc2Cl)nc1,-90,10,-52,-71,-33,-130,nt,nt,nt
CCO[C@H]1OC(C(=O)NCc2ccccc2)=C[C@@H](C2CCCCC2)[C@@H]1CCCO,8,-15,0,-3,-13,-8,nt,nt,nt
C/C(=N\NC(=O)c1ccncc1)c1cccs1,-8,5,-4,-14,-14,-48,nt,nt,nt
CCc1nnc(NC(=O)c2ccc(S(=O)(=O)N3CCc4ccccc4C3)cc2)s1,0,-1,9,15,-18,6,nt,nt,nt
O=C(N/N=C/c1ccccc1O)c1cccc(C(F)(F)F)c1,66*,nt,-1,42,93*,82*,62*,36*,58*
NC(=O)c1ccc(N2CCN(c3ccccc3F)CC2)c([N+](=O)[O-])c1,57*,-13,4,6,29,16,21,13,-7
COc1cccc(C(=O)NC2C(=O)N3C(C(=O)O)=C(COC(C)=O)CSC23)c1 (stereo not drawn),3,2,-2,-4,-19,nt,nt,nt,nt
COc1ccc(S(=O)(=O)Nc2ccc(N3CCOCC3)cc2)cc1,32,nt,3,-7,-11,-10,nt,nt,nt
CCC1=Nc2cc(C(=O)NCc3ccco3)ccc2Sc2ccc(C)cc21,57*,nt,nt,nt,13,104*,62*,59*,7
O=C(c1ccccc1SCc1ccccc1)N1CCOCC1,61*,-4,18,-5,8,5,17,-2,9
O=C(Nc1ccc2ccccc2c1)c1ccc(NS(=O)(=O)c2ccc(Br)s2)cc1,-8,nt,-26,-22,-50,-102,nt,nt,nt
Cc1nc2ccccc2n1Cc1ccc(Br)cc1,62*,-24,-54,47,81,-26,59*,28*,22
CC1CCC(C(C)C)C(OC(=O)Cn2c(-c3ccccc3)[n+](C)c3ccccc32)C1 (stereo not drawn),87*,nt,-24,49,86*!,77*,89*,38*,38*
COc1ccc(C(=O)C2CCCN(C/C=C/c3ccccc3OC)C2)c(OC)c1 (stereo not drawn),32,-12,15,14,32,-1,nt,nt,nt
CN(C)CCCNc1c2c(nc3ccccc13)CCC2,11,nt,8,12,-1,-44,nt,nt,nt
N=c1n(CCO)c2ccccc2n1Cc1ccc(Cl)cc1,13,-16,-3,1,28,5,nt,nt,nt

# Bioassay records (PubChem BioAssay)
